Only some compounds are listed: those with a hit (about 19% of all), similar ones and a draw of the others.
HT1080 IDH1KD tx – kills HT-1080 cells with IDH1 knockdown; HT-1080 IDH1 knockdown viability, ATP luminescence, 48 h; Potency, µM (titrated, usually from 46.1 µM), for inactives: top-dose activity, negative = toxicity, actives largely listed as cytotoxic; actives 2% (n = 360,000);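 further: potency means the concentration at half of the fitted maximal effect; 0% = DMSO wells and -100% = cell-free medium wells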
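After a 2 h attachment period, IDH1KD HT-1080 cells took pin-transferred compound for 48 h at 37 °C; ATP-based luminescence after 10 min room-temperature reagent incubation reported viability.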
DT40 TDP1 no CPT – qHTS for Inhibitors of human tyrosyl-DNA phosphodiesterase 1 (TDP1): qHTS in cells in absence of CPT | Potency, µM (series often up to 46.2 µM), without a hit: at the highest dose activity change, negative = growth inhibition, hits mostly inhibitors | AID 686978, 2013 | actives 15% (n = 420,000) | DT40 Tdp1-/- hTDP1 cells, no CPT, ATP luminescence, 48 h; further: potency means the concentration at half of the fitted maximal effect; nearly all actives have a fitted effect of over 55% in size
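Stably hTDP1-transfected Tdp1-null chicken DT40 cells were treated with library compounds minus camptothecin and grown for at least 48 hr at 37 °C, after which cellular ATP was quantified by luminescence.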
ELG1 DNA repair – inhibitors of ELG1-dependent DNA repair in HEK293T cells; HEK293T ELG1-luciferase reporter, luminescence, 16 h; DNA damage induced by 5-fluorouridine; Potency, µM (top dose mostly 46.1 µM), for inactives: top-dose activity change, negative = inhibition, hits mostly inhibitors; actives 2.3% (n = 330,000); AID 504467; further: potency means the concentration at half of the fitted maximal effect; nearly all actives have a fitted effect of over 55% in size
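In this reporter screen, reduction of luminescence relative to DMSO vehicle indicated activity. Compounds and 5-fluorouridine were added together to 2,000 cells per well, incubated for 16 hr at 37 °C, then developed with ONE-Glo.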
IL1B secr inh – inflammasome signaling inhibition, IL-1 beta readout; actives 4.7% (n = 360,000); AID 743279; activity change, % at 57.5 µM; THP-1 LPS/ATP IL-1B secretion, AlphaLISA, 16 h; hits give low values; in the data active means activity change below about -50%; inconclusive means mostly about -30% to -49%
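Secreted IL-1B measured by AlphaLISA bead assay after 16 h compound exposure of THP-1 cells; compounds (final up to 57.5 uM) added 1 h before LPS (250 ng/mL) and ATP (1.25 mM) stimulation; lower signal means less secretion.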
DT40 TDP1 CPT – DT40-hTDP1 cell growth loss with CPT. chicken DT40 Tdp1-/-;hTDP1 cells + 20 nM CPT, ATP luminescence, 48 h. Potency, µM (series often up to 46.2 µM), inactives show top-dose activity change, negative = growth inhibition, hits mostly inhibitors. actives 12% (n = 420,000). AID 686979; further: potency means the concentration at half of the fitted maximal effect; nearly all actives have a fitted effect of over 55% in size
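Cell growth measured by CellTiter-Glo luminescence after a minimum 48 h, 37 C compound exposure with 20 nM CPT in Tdp1-knockout DT40 cells stably expressing hTDP1, seeded 400/well; qHTS titration format.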
HT1080NT lethal – kills 2HG-producing HT-1080-NT fibrosarcoma cells; HT-1080-NT fibrosarcoma viability, CellTiter-Glo ATP luminescence, 48 h; Potency, µM (highest dose often 46.1 µM), inactives show top-dose activity, negative = less viability, actives largely listed as cytotoxic; actives 1.6% (n = 360,000); AID 686970;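 further: NT is the 2HG producing partner of a matched IDH1 knockdown line; potency means the concentration at half of the fitted maximal effect; 0% = DMSO-treated cells and -100% = media-only wells without cells; nearly all actives have a fitted effect of over 55% in size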
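Viability of the 2HG-overproducing fibrosarcoma line after 48 hours of compound exposure at 37 degrees C was determined by luminescence with CellTiter-Glo, and concentration-effect curves were then fitted and categorized.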
An asterisk follows results filed as active; ? = inconclusive; · = not tested or not shown; [ ] = remark or other dose. Unless noted, the call rests on the fitted dose curve; in most records, active means well fitted curve in the direction sought with a large enough effect; inconclusive means small, poorly fitted or top-dose-only effect, or another doubt; inactive means no such curve, though single readings can be large; an effect the other way counts as inactive or inconclusive. Unless noted, on the % scale 0 is the no-effect control and ±100 the full control effect.

SMILES	HT1080 IDH1KD tx	DT40 TDP1 no CPT	ELG1 DNA repair	IL1B secr inh	DT40 TDP1 CPT	HT1080NT lethal
Cc1cc(C)n(CCC(=O)N/N=C/c2ccc(O)cc2)n1	4.8%	-11.8%	4.7%	-4.0	-13.8%	0.3%
CSCCC(NS(=O)(=O)c1ccc2c(c1)OCCO2)C(=O)N(C)Cc1ccccc1F (stereo not given)	-0.3%	20.6µM*	16.4µM*	-9.7	?	2.2%
O=C(CNC(=O)c1ccncc1)N/N=C/c1cc(Br)ccc1O	3.3%	-4.6%	-3.8%	52.9	-28.5%	-0.1%
CCCn1c(O)c(N=NC(=O)c2cccnc2)c2cc(Br)ccc21	-21.7%	?	0.0%	51.0	16.4µM*	18.4µM*
COc1ccc(Cl)cc1-c1cc(C(=O)NCc2ccc(C(F)(F)F)cc2)[nH]n1	-5.4%	7.31µM*	·	-19.0	4.61µM*	0.1%
CCN=C1S/C(=C\c2cn(C(C)=O)nc2-c2ccccc2)C(=O)N1CC	-3.4%	?	?	-3.7	16.4µM*	21.1%
CCc1cc(=O)n2[nH]c(-c3ccccc3)c(-c3ccccc3)c2n1	?	20.6µM*	?	33.7	?	?
CCCCOc1ccc(C(=O)Nc2ccc(OCC(=O)N3CCOCC3)cc2)cc1	3.9%	-19.4%	?	-4.5	-17.1%	-11.3%
Cc1ccccc1CNC(=O)C1CCN(c2nnc(-n3c(C)ccc3C)s2)CC1	·	?	·	·	16.4µM*	·
CC[C@]12c3[nH]c4ccccc4c3CCN1C(=O)C(CC(=O)NCCCn1ccnc1)C[C@@H]2C(=O)N1CCN(C(=O)c2ccco2)CC1 (stereo not given in full)	2.1%	-13.3%	26.8%	-2.9	6.2%	-2.9%
Cc1ccc(S(C)(=O)=N/C=C2\C(=O)c3sccc3N(C)S2(=O)=O)cc1 (stereo not given)	-2.4%	-16.8%	?	39.0	0.2%	-4.9%
CCC(CC)C(=O)Nc1cc([N+](=O)[O-])ccc1Cl	4.3%	-5.3%	7.1%	8.8	3.1%	4.6%
CCN(C(=O)CSc1ccccn1)C1CCCCC1	0.9%	14.6µM*	15.3%	0.9	10.3µM*	5.2%
CN(C(=O)/C=C/c1ccc([N+](=O)[O-])s1)c1ccccc1	?	5.17µM*	?	-51.6*	10.3µM*	-2.1%
COc1ccc(C=NNc2ccc([N+](=O)[O-])cc2S(=O)(=O)Nc2ccccc2C(=O)O)cc1OC	4.8%	-1.9%	13.9%	5.5	7.0%	3.5%
COc1cc2c(cc1OC)C(c1ccccc1)NC(C)(C)C2 (stereo not given)	0.0%	-14.2%	12.8%	-8.1	-4.3%	2.1%
Cc1nc2ccc([N+](=O)[O-])cc2c(=O)n1Cc1ccc(Cl)cc1	4.0%	?	-11.3%	17.6	?	-0.9%
S=C1NC[C@H](Cc2ccccc2)N1CC1CCN(CCCC2CCCC2)CC1	-0.3%	?	·	-66.6*	?	-10.8%
CC(C)C(=O)OCC(=O)[C@@]12O[C@H](C3CCCCC3)O[C@@H]1C[C@H]1[C@@H]3CCC4=CC(=O)C=C[C@]4(C)[C@H]3[C@@H](O)C[C@@]12C	·	-16.4%	·	·	-7.7%	·
CC(C)C[C@H](NC(=O)c1nc[nH]c1C(=O)NCCCCCNC(=O)OC(C)(C)C)C(=O)OC(C)(C)C	?	18.4µM*	?	-2.8	?	?
CCN1C(c2ccc(F)cc2)=CS/C1=C(/C#N)c1nnc2n1-c1ccccc1SC2	5.4%	?	·	-12.8	?	5.8%
CC(CNS(=O)(=O)c1ccc(Cl)cc1)n1cncn1 (stereo not given)	14.8%	-11.8%	-1.7%	11.2	-5.2%	7.3%
COc1ccc(F)cc1-c1cc(C(=O)NCc2cccc(Cl)c2)[nH]n1	2.6%	-27.9%	·	-18.7	?	4.3%
CN(Cc1ccccc1F)c1nc(-c2cccnc2)nc2ccccc12	-6.2%	?	?	-76.4*	20.6µM*	-7.2%
Cc1cccc(CN2CCc3c([nH]c4ccccc34)C2)c1	-24.9%	18.4µM*	-21.6%	?	20.6µM*	-23.0%
SMILES	HT1080 IDH1KD tx	DT40 TDP1 no CPT	ELG1 DNA repair	IL1B secr inh	DT40 TDP1 CPT	HT1080NT lethal
CC(C)(C)c1ccc(N/N=C(\C#N)S(=O)(=O)C(C)(C)C)cc1	?	?	?	?	4.61µM*	23.1µM*
CCOc1ccc(CCNC(=O)c2ccc(-c3nc(CSc4ccccc4)c(C)o3)cc2)cc1	·	-27.2%	·	·	-11.9%	·
CN1C(=CC=C2C=C(I)C(=O)C(I)=C2)C(C)(C)c2ccccc21	?	16.4µM*	?	10.0	18.4µM*	-16.5%
Nc1nc(SCc2ccccc2)c2ncn(C3OC(CO)C(O)C3O)c2n1 (stereo not given)	24.6%	-17.0%	·	-26.5	-15.2%	27.9%
Cc1ccc(N=Nc2c(N)n[nH]c2N)cc1	19.8%	-6.3%	?	-64.0*	2.1%	13.2%
Cc1ccc(-c2nnc(SCC(=O)NC3CC3)n2N)cc1	-0.6%	-0.5%	4.1%	0.6	-1.9%	8.3%
CSc1cccc(-n2cc(-c3ccc4c(c3)OCO4)[nH]c2=O)c1	?	5.17µM*	?	-14.0	4.61µM*	?
CCC1(C)Cc2c(sc3nnn(CC(=O)Nc4ccccc4C)c(=O)c23)CO1 (stereo not given)	-11.0%	?	10.3µM*	14.0	?	-1.3%
Cn1c(SCC(N)=O)nc2c([nH]c3ccccc32)c1=O	·	-19.5%	·	·	6.0%	·
S=C(NCCCc1cnc[nH]1)NCCCN(CCc1ccccc1)c1ccc(Br)cn1	·	8.91µM*	·	·	10µM*	·
O=C(Nc1ccc(NC(=O)C2CCCCC2)nc1)c1cccs1	-2.4%	11.6µM*	?	-22.5	?	-5.7%
CCn1c(CSc2nnc(-c3ccc4c(c3)OCO4)o2)nc2cc(S(=O)(=O)N(C)C)ccc21	9.6%	?	14.6µM*	-27.9	?	-6.8%
COc1ccccc1-c1noc2c1C(=O)N(Cc1cn(Cc3ccccc3)nn1)CC2	-0.4%	?	·	0.0	?	-1.0%
Cc1cc(CN2CCN(CC(=O)Nc3cc(C(F)(F)F)ccc3-n3cncn3)CC2)no1	-2.2%	?	-24.2%	4.9	?	-0.2%

Assay outcomes (PubChem BioAssay)
